Test results: the supplement of paper PMC11001985
Unmarked numbers belong to inactive results.

Compound: C#CCNC(=O)CCSSCCC(=O)NCCc1ccc(C=O)c(C=O)c1
Test: lysine labeling ratio R10:1 (500 µM / 50 µM probe), SILAC-ABPP in living cells; higher = lower intrinsic lysine reactivity toward the probe, active = 2 or less
Conditions: HeLa; probe concentrations 500 vs 50 µM
Procedure, shortened: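 R, given per lysine, is the filtered median high-probe/low-probe MS1 peptide ratio, with the median then taken across forward and reverse replicates. Cells were living SILAC light and heavy HeLa cells in PBS at room temperature, labelled with 50 µM or 500 µM of an alkyne-tagged, disulfide-linked lysine probe. The ceiling applied is 20.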

Chain of UniProt P02751 (P02751 whole entry): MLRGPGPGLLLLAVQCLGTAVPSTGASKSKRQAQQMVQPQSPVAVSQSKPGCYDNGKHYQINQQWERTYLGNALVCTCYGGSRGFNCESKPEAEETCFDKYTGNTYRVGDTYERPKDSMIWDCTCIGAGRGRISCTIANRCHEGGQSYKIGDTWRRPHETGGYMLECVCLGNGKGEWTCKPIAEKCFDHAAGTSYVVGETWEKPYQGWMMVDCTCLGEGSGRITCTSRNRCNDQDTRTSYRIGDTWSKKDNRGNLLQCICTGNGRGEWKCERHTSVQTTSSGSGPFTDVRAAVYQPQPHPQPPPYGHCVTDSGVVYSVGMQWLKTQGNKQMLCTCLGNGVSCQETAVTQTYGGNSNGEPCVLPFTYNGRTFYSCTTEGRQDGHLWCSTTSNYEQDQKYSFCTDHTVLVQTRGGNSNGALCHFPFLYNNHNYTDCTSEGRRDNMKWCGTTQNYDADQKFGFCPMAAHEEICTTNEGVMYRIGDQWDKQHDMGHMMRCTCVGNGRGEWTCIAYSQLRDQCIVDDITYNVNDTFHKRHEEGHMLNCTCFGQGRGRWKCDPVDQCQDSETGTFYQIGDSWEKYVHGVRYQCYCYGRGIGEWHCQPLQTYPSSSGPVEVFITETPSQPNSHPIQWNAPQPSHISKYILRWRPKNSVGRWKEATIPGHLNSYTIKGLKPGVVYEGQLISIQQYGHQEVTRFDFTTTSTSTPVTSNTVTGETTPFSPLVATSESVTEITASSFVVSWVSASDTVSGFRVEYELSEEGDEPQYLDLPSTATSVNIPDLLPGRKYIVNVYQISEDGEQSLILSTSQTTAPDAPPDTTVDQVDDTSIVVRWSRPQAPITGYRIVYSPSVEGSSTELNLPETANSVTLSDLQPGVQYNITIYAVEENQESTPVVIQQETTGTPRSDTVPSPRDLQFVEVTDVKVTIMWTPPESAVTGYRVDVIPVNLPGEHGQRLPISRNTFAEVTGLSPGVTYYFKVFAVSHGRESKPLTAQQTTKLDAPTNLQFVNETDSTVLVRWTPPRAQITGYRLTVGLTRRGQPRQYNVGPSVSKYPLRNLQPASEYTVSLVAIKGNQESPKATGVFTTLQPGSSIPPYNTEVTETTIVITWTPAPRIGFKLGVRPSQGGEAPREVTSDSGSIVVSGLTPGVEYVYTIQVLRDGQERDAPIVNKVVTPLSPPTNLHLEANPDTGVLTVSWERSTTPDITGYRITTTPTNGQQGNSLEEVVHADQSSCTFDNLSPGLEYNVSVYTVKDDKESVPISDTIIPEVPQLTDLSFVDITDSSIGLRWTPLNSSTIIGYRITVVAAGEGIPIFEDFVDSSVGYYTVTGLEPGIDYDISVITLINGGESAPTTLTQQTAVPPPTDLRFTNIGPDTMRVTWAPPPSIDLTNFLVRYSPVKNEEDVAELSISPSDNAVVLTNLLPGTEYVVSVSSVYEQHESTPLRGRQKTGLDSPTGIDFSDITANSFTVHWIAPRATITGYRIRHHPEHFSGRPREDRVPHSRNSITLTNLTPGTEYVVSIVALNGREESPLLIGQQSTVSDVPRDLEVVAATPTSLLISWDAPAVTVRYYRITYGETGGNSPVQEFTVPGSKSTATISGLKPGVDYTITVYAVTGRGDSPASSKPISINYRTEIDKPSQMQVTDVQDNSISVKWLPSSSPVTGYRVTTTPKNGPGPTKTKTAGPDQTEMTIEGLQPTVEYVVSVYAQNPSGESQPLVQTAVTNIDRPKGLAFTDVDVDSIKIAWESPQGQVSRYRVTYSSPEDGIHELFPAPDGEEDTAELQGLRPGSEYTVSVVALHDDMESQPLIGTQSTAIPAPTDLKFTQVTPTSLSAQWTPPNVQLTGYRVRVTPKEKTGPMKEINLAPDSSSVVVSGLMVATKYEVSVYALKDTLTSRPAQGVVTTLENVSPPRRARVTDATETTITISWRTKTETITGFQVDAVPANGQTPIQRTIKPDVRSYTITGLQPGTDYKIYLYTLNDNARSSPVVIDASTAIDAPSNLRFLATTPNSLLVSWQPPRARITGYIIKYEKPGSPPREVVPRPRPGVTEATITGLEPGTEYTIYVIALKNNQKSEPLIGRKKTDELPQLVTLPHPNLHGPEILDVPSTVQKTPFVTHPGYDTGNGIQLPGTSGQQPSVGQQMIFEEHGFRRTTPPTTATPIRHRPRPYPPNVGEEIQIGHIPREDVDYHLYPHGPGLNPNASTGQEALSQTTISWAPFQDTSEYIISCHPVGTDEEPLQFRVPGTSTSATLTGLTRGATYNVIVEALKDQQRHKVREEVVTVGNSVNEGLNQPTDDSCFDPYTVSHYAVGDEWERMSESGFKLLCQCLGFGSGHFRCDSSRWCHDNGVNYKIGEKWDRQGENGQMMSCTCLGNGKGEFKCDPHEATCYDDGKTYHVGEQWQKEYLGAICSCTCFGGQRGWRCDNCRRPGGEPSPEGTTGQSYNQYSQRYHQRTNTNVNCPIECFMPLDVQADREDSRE
Chain of UniProt P41252 (P41252 whole entry): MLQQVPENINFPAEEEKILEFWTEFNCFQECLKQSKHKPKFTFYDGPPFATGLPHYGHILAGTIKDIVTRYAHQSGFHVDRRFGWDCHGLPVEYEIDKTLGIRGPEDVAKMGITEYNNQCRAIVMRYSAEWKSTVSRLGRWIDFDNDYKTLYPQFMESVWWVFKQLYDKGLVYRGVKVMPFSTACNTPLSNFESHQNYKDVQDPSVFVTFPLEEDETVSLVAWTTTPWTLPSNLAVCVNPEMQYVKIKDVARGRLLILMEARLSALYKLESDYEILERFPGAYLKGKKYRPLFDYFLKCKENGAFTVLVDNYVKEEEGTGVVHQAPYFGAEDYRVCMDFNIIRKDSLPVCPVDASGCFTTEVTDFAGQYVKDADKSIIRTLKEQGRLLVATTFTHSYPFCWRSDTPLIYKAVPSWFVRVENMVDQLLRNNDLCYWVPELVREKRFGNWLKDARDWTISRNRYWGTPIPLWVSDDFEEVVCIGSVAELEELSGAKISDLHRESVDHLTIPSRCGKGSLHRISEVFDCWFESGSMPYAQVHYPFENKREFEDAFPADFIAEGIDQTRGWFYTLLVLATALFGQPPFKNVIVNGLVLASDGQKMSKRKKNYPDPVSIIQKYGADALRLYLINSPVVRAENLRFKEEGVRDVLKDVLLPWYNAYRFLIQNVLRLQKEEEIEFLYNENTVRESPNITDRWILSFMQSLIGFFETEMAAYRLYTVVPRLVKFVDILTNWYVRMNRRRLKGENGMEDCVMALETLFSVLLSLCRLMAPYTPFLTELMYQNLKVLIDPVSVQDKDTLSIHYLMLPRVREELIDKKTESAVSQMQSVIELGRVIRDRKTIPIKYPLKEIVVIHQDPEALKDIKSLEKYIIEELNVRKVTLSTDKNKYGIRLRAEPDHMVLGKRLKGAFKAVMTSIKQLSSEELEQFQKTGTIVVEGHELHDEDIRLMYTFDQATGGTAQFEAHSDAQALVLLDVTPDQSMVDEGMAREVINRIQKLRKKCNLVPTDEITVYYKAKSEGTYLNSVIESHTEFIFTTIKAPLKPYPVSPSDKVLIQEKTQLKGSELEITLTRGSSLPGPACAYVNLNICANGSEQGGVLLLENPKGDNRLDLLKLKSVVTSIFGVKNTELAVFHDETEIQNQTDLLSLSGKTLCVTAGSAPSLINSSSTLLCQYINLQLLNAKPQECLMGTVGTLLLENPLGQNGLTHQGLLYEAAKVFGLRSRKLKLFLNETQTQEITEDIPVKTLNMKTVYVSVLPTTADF
Chain of UniProt P22413 (P22413 whole entry): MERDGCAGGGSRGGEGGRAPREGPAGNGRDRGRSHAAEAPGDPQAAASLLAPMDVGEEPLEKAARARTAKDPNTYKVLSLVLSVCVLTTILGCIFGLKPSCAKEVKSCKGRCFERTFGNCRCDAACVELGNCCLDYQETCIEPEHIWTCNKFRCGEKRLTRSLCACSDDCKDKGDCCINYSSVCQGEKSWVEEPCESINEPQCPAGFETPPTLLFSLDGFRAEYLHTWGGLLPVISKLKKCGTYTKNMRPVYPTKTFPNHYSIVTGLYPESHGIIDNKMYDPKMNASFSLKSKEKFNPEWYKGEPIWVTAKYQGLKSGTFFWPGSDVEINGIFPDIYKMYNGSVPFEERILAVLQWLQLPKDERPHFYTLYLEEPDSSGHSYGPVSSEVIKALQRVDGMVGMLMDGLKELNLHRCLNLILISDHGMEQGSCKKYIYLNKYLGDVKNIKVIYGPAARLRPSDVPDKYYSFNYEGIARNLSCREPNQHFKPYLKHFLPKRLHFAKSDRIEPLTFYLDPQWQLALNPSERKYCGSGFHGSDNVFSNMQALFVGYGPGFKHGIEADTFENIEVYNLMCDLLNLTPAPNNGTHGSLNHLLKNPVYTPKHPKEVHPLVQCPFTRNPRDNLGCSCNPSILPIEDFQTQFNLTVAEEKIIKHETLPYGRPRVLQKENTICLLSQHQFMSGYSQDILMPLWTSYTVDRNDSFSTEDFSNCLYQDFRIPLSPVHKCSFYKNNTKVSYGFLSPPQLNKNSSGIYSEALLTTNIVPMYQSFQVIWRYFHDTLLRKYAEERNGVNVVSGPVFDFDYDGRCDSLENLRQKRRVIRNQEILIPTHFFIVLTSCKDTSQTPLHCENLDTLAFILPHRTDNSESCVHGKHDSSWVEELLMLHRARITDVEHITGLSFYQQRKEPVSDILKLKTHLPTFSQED
Chain of UniProt Q96JJ7 (Q96JJ7 whole entry): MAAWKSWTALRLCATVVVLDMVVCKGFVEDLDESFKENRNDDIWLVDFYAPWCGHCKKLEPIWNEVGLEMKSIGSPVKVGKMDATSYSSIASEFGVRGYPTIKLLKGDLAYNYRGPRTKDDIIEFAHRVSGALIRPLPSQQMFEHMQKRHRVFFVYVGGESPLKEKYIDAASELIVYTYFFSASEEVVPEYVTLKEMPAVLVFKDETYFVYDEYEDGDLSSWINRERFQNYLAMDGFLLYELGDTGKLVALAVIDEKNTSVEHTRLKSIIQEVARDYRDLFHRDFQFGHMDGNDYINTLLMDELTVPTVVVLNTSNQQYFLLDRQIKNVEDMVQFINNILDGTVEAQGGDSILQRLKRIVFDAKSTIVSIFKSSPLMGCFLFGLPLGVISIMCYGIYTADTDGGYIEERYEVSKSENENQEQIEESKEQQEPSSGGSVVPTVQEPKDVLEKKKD

Target | lysine labeling ratio R10:1
HSD17B12 (lysine site: K261) (UniProt Q53GQ0) | 1.88 (active)
UniProt Q8WXI7 (lysine site: K13558) | 5.1
ITGA2 (lysine site: K1038) (UniProt P17301) | 2.81
DNAJA3 (lysine site: K391) (UniProt Q96EY1) | 1.5 (active)
FRAS1 (lysine site: K549) (UniProt Q86XX4) | 4.59
EPPK1 (lysine site: K2707) (UniProt P58107) | 3.42
EPHA7 (lysine site: K272) (UniProt Q15375) | 2.33
ROBO1 (lysine site: K224) (UniProt Q9Y6N7) | 0.52 (active)
UniProt Q96JJ7 (lysine site: K164) | 1.61 (active)
IGSF3 (lysine site: K888) (UniProt O75054) | 4.12
TKT (lysine site: K314) (UniProt P29401) | 5.08
SPTBN1 (lysine site: K1884) (UniProt Q01082) | 4.5
HNRNPU (lysine site: K592) (UniProt Q00839) | 2.21
FN1 (lysine site: K2030) (UniProt P02751) | 0.807 (active)
PEBP1 (lysine site: K113) (UniProt P30086) | 2.7
RPS19 (lysine site: K122) (UniProt P39019) | 4.72
ICAM1 (lysine site: K469) (UniProt P05362) | 4.19
DSC2 (lysine site: K381) (UniProt Q02487) | 1.71 (active)
FLOT1 (lysine site: K220) (UniProt O75955) | 2.84
DDX3X (lysine site: K118) (UniProt O00571) | 4.1
IARS (lysine site: K903) (UniProt P41252) | 1.66 (active)
UniProt Q9UHN6 (lysine site: K767) | 3.26
PLS3 (lysine site: K335) (UniProt P13797) | 0.765 (active)

Target | lysine labeling ratio R10:1
UniProt Q15149 (lysine site: K567) | 14.2
RPS3A (lysine site: K63) (UniProt P61247) | 1.79 (active)
LAMC1 (lysine site: K1584) (UniProt P11047) | 3.72
UniProt P22413 (lysine site: K503) | 1.89 (active)
FLNB (lysine site: K960) (UniProt O75369) | 1.54 (active)
NOTCH2 (lysine site: K1353) (UniProt Q04721) | 7.44
PTGFRN (lysine site: K522) (UniProt Q9P2B2) | 2.13
GALNT2 (lysine site: K111) (UniProt Q10471) | 3.04
EGFR (lysine site: K212) (UniProt P00533) | 2.63
UniProt Q8WXI7 (lysine site: K10462) | 1.27 (active)
CCT6A (lysine site: K199) (UniProt P40227) | 0.593 (active)
FN1 (lysine site: K149) (UniProt P02751) | 1.99 (active)
NRP1 (lysine site: K536) (UniProt O14786) | 5.72
CSPG4 (lysine site: K831) (UniProt Q6UVK1) | 5.17
ITGA6 (lysine site: K127) (UniProt P23229) | 1.74 (active)
UniProt P08240 (lysine site: K220) | 2.1
UniProt P48047 (lysine site: K98) | 1.89 (active)
FAT4 (lysine site: K2566) (UniProt Q6V0I7) | 2.59
MLEC (lysine site: K69) (UniProt Q14165) | 1.64 (active)
SLC3A2 (lysine site: K255) (UniProt P08195) | 1.64 (active)
RPL5 (lysine site: K188) (UniProt P46777) | 4.22
SEMA3C (lysine site: K613) (UniProt Q99985) | 5.77
IARS (lysine site: K375) (UniProt P41252) | 1.66 (active)
